High-throughput results (PubChem BioAssay)
In the library only some 9.3% were active in any assay of this set; here they are far more common.
HCV inhibitor = HCV inhibition; Huh7.5.1 HCVcc-Cre infection, luciferase reporter, 44 h; Potency, µM (titrated, usually from 41.8 µM), for inactives: top-dose activity change, negative = inhibition, hits mostly inhibitors; 340,000 compounds, 3.4% hits; AID 651820; further: potency means the concentration at half of the fitted maximal effect
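Infectious HCV cell culture screen: compound-treated cells (1,000/well, pre-plated 4 h) are infected with HCVcc-Cre at roughly 0.5 moi and grown 44 h. Infection is quantified by luciferase signal after 15 min substrate incubation at room temperature.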
Vaccinia mCherry = inhibitors of vaccinia virus infection (mCherry reporter signal). Potency, µM (top dose mostly 36.5 µM), for inactives: top-dose activity change, negative = inhibition, hits mostly inhibitors. Vaccinia virus mCherry reporter infection, fluorescence. 310,000 compounds, 0.63% hits; calls by dose curve; tested in A549 cells; further: potency means the concentration at half of the fitted maximal effect; nearly all actives have a fitted effect of over 35% in size
FMDV inh = foot and mouth disease virus antiviral activity | Potency, µM (doses to about 57.9 µM), for inactives: at the highest dose activity change, negative = inhibition, actives largely listed as inhibitors | 410,000 compounds, 1.2% hits | AID 1159524 | FMDV antiviral cell-based qHTS; calls by dose curve; tested in HEK293T cells; further: read-out not given here; potency means the concentration at half of the fitted maximal effect; nearly all actives have a fitted effect of over 45% in size
VACV Venus inh = vaccinia inhibition (Venus reporter) | Vaccinia virus Venus reporter expression, fluorescence | 330,000 compounds, 0.46% hits | Potency, µM (doses to about 36.5 µM), without a hit: at the top dose activity change, negative = inhibition, hits mostly inhibitors; calls by dose curve; tested in A549 cells; further: potency means the concentration at half of the fitted maximal effect; nearly all actives have a fitted effect of over 30% in size
HCMV inh = human cytomegalovirus inhibition. HFF cells, HCMV-luciferase reporter, 72 h; hits give low values. activity change, negative = inhibition, % at 57.5 µM. 410,000 compounds, 4.5% hits; in the data active means activity change below about -60%; inconclusive means no clear call, values can overlap the other calls; inactive means above about -39%
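Two compound doses tested in HFFs infected with HCMV-luciferase, MOI 1 PFU/cell, 72 h at 37C. Lysate luminescence read with OneGlo; data normalized against buffer-only and 10uM Salinomycin inhibitor controls.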
Sm TGR inh = blocks Schistosoma mansoni thioredoxin glutathione reductase; AID 485364; Q962Y6; 360,000 compounds, 3% hits; Potency, µM (top dose mostly 114 µM), without a hit: top-dose activity change, negative = inhibition, actives largely listed as inhibitors; purified TGR, DTNB reduction, TNB absorbance 405 nm; further: potency means the concentration at half of the fitted maximal effect; nearly all actives have a fitted effect of over 60% in size
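Kinetic colorimetric format: TGR-catalysed, NADPH-driven DTNB reduction monitored via TNB absorbance. Enzyme dispensed at 20 nM; compound exposure 15 min at room temperature before reaction start.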
Starred values were filed as active, the others as inactive; i = inactive; ? = inconclusive; . = no result shown; [ ] = dose if it differs, or a comment. Unless noted, the call rests on the fitted dose curve; in most records, active means well fitted curve in the direction sought with a large enough effect; inconclusive means small, poorly fitted or top-dose-only effect, or another doubt; inactive means no such curve, though single readings can be large; an effect the other way counts as inactive or inconclusive. On the % scale 0 is the no-effect control and ±100 the full control effect.

SMILES | HCV inhibitor | Vaccinia mCherry | FMDV inh | VACV Venus inh | HCMV inh | Sm TGR inh
CC(=O)N1CCc2cc(S(=O)(=O)NCCC(=O)NCCc3ccccc3)ccc21 | -7.9% | -1.6% | ? | -19.4% | -23.4 | 6.9%
O=C(C1=C[C@@H](C2CC2)C[C@@H](OCCCCO)O1)N1CCOCC1 | 5.6% | -14.1% | -9.0% | -13.4% | 6.7 | 56.2µM*
C/C=C(/CCC1NCCc2c1[nH]c1ccccc21)[Si](C)(C)C (configuration not stated) | ? | -27.8% | 28.2µM* | ? | 26.0 | .
Cc1ccc(-c2cc(NC(=O)COc3c(C)cc(C)cc3C)on2)cc1 | . | -12.6% | -19.6% | -11.9% | 54.2 | -3.9%
Cc1cccc(C)c1Nc1c(-c2ccccn2)nc2c(C)cccn12 | . | -9.9% | -23.6% | -12.7% | -68.8* | -7.8%
Nc1nnc(/C=C/c2ccccc2)s1 | 6.9% | i | 34.6% | 0.9% | -20.8 | 1.7%
CCc1ccc(N2C(=O)NC(=O)/C(=C\c3cccn3CCOc3ccc(C(C)C)cc3)C2=O)cc1 | -1.8% | i | -14.1% | -11.2% | -23.1 | ?
COc1cccc(NC(=O)C2CCN(S(=O)(=O)c3ccccc3)CC2)c1 | -11.8% | . | ? | . | -33.7 | 3.5%
COC(=O)C1=C(C)NC(=O)/C1=C\c1cc(C)n(-c2cccc(C)c2)c1C | ? | . | -16.8% | -16.1% | -19.0 | 25.1µM*
O=C(O)c1ccc(NS(=O)(=O)c2ccc3c(c2)C2C=CCC2C(c2ccccc2F)N3)cc1 (configuration not stated) | 6.1% | -15.5% | 5.4% | 5.7% | -3.6 | 28.2µM*
COc1cccc(OC)c1OCCOc1ccc(C(=O)c2ccccc2)cc1 | ? | i | 31.6µM* | -12.7% | -65.8* | 0.7%
OCCNCCc1c[nH]c2ccc(OCc3ccccc3)cc12 | -22.9% | . | 0.3% | . | -60.3* | ?
O=C(NCCN1C(=O)S/C(=C\c2cccnc2)C1=O)c1cc(S(=O)(=O)N2CCOCC2)ccc1F | -9.6% | . | -22.3% | . | ? | -15.4%
N=c1c(C(=O)NCC2CCCO2)cc2c(=O)n3ccccc3nc2n1Cc1ccccc1 (configuration not stated) | 7.08µM* | . | -11.7% | . | 34.1 | -13.9%
COCCn1c(N2CCN(c3ccccc3)CC2)nc2c1c(=O)n(C)c(=O)n2C | ? | -15.4% | ? | -2.4% | -21.8 | 0.0%
Cc1no[n+]([O-])c1COc1ccccc1/C=N/n1nnnc1N | ? | ? | -19.1% | ? | -75.2* | 1.0%
CCOC(=O)C1=C(CCc2ccccc2)NC(=O)NC1c1cccc([N+](=O)[O-])c1 (configuration not stated) | ? | -28.9% | 8.4% | ? | -15.4 | -12.1%
O=Cc1cccc(Oc2ccc([N+](=O)[O-])cc2[N+](=O)[O-])c1 | 6.8% | . | -4.7% | . | ? | 44.7µM*
CCN(CCNCC(O)COCc1ccc(Cl)cc1)c1cccc(C)c1 (configuration not stated) | 15.8µM* | ? | ? | -27.9% | 26.3 | -7.2%
COC(=O)c1ccc(NC(=S)NC(=O)c2c(Cl)cnn2C)cc1 | 14.1% | i | 3.0% | -6.6% | -21.9 | -3.1%
O=C(Nc1ccn(Cc2c(F)c(F)cc(F)c2F)n1)c1ccc(COc2ccccc2Cl)cc1 | 12.6µM* | -23.9% | -16.0% | ? | -70.8* | 0.0%
Cc1cnc(CNC(=O)C2CCC(=O)N(CCc3ccc(Cl)cc3)C2)cn1 (configuration not stated) | 9.8% | i | 19.5% | -9.7% | 36.4 | -7.8%
O=C1c2ccccc2C(=O)N1Cc1cc(Cl)c(O)c([N+](=O)[O-])c1 | -6.0% | i | -12.7% | -0.4% | -13.0 | -17.3%
COC(=O)c1ccc([C@@H]2Nc3c(OC)ccc(C)c3[C@@H]3C=CC[C@@H]32)cc1 | . | -0.6% | -5.9% | -12.2% | -3.2 | 3.16µM*
CC(C)(C)OC(=O)N1CCC[C@H]1C(=O)Nc1ccc(C#N)cc1 | -6.4% | i | -8.8% | -18.0% | 29.7 | -5.3%
SMILES | HCV inhibitor | Vaccinia mCherry | FMDV inh | VACV Venus inh | HCMV inh | Sm TGR inh
COC(=O)C1=C(Nc2ccc(C)cc2)C=C(C)C(C(=O)OC)C1c1ccc(OC)cc1 (configuration not stated) | ? | . | 0.0% | . | -3.1 | 0.7%
Cc1nnc2sc(-c3ccc(NC(=O)c4ccc(-c5ccc(Cl)cc5Cl)o4)cc3)nn12 | -9.7% | . | -1.0% | . | . | .
C1=CC(Cc2cncs2)c2ccccc21 (configuration not stated) | ? | i | 19.7% | -3.6% | ? | 50.1µM*
CC(C)(C)c1nn(-c2ccccc2)c2[nH]c(=O)c(CNCc3ccco3)cc12 | -29.0% | -17.3% | 0.2% | -22.3% | -9.9 | -2.9%
CCOC(=O)c1cc2c(=O)n3ccccc3nc2n(Cc2ccco2)c1=NC(=O)c1cccc(Br)c1 | . | -11.8% | -3.7% | 4.2% | -34.3 | 2.24µM*
Cc1[nH]c(C)c(S(=O)(=O)Nc2ccccc2)c1C(=O)N1CCCC1 | 7.9% | -14.6% | 40.5% | -0.6% | 10.7 | -9.1%
C=CCc1cc(Cl)ccc1OCCOCCNC(C)CC (configuration not stated) | ? | -6.0% | -25.6% | 3.8% | -11.0 | 8.6%
Cc1ccc(NS(=O)(=O)c2ccc3c(c2)[C@H]2C=CC[C@H]2[C@@H](c2ccc(F)cc2)N3)cc1C | . | -9.4% | 5.0% | -12.0% | 2.0 | ?
Cc1ccc(COc2ccc3oc(-c4ccccc4)c(C(=O)O)c3c2)cc1 | . | -6.6% | 1.9% | -8.6% | 2.1 | -3.3%
Cc1coc2cc3oc(=O)c(CC(=O)N(C)CC(=O)O)c(C)c3cc12 | 20.2% | i | 2.9% | -12.5% | 28.6 | -0.8%
Clc1ccc2c(N3CCNCC3)ccnc2c1 | -0.1% | -12.0% | 1.1% | -10.8% | -108.6* | -13.7%
COc1ccc(CCNC(=O)CCCn2c(=O)c3ccccc3n(CC(=O)Nc3cc(Cl)ccc3C)c2=O)cc1OC | . | -17.6% | -22.7% | -10.4% | 1.8 | 6.8%
O=C(COC(=O)c1c2c(nc3ccccc13)CCCCC2)c1ccc(Cl)s1 | 10µM* | -16.6% | 8.2% | -14.2% | 8.5 | -8.7%
Cc1cccc2cc(/C=C/C(=O)c3ccco3)c(Cl)nc12 | 3.7% | i[7.34 µM] | -13.1% | 4.0%[7.34 µM] | 35.8 | 7.94µM*
CC(C)(C)c1ccccc1OCCCCCNCCO | 7.94µM* | . | -22.6% | . | -33.0 | -6.9%
COc1ccccc1C1=NOC(COc2ccc3c(C)cc(=O)oc3c2)C1 (configuration not stated) | ? | -13.4% | -9.7% | -29.0% | -94.6* | 19.7%
CC(C)N1CCN(Cc2ccc3c(c2)OCCO3)CC1CCO (configuration not stated) | 37.6% | . | -14.4% | . | 14.9 | ?
